Activity calls are given as the source filed them. The calls were made as follows: active = hit-call score of the fitted dose curve at least 0.9, where 1 is the maximum; inactive = score below 0.9.
What was measured:
Conditions in all cases: mRNA level, 48 h; actives raise or lower the signal
[1] = read-out: Ezrin (EZR), EZR (gene 7430); test: LTEA_HepaRG_EZR: Life Technologies and Expression Analysis (LTEA) Assay for Ezrin (EZR) using HepaRG (AID 2283491)
Outline: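 Read-out is EZR transcript level by qRT-PCR, normalized to three housekeeping genes and fitted bidirectionally against the DMSO control. Human HepaRG cells received test chemicals for 48 h at eight half-log concentrations up to 100 uM in 0.5% DMSO.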

[2] = read-out: Cytochrome P450 3A7 (Homo sapiens) (UniProt P24462); test: LTEA_HepaRG_CYP3A7: Life Technologies and Expression Analysis (LTEA) Assay for CYP3A7 using HepaRG (AID 2283492)
Outline: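 Differentiated HepaRG cells in serum-free induction medium exposed 48 h in duplicate to 8-point half-log series from 100 uM top in 0.5% DMSO. CYP3A7 mRNA by qRT-PCR, normalized to ACTB/GAPDH/POLR2A, bidirectional fit versus DMSO.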

[3] = read-out: CYP3A5 (gene 1577); test: LTEA_HepaRG_CYP3A5: Life Technologies and Expression Analysis (LTEA) Assay for CYP3A5 using HepaRG (AID 2283493)
Outline: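 HepaRG plated 48 h, switched to serum-free induction medium, chemicals added 48 h (max 100 uM, half-log, 0.5% DMSO). RNA isolated; CYP3A5 by TaqMan qRT-PCR. Gain/loss vs DMSO.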

[4] = read-out: Fatty Acid-Binding Protein 1 (FABP1), FABP1 (gene 2168); test: LTEA_HepaRG_FABP1: Life Technologies and Expression Analysis (LTEA) Assay for Fatty Acid-Binding Protein 1 (FABP1) using HepaRG (AID 2283494)
Outline: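 Differentiated human HepaRG cells exposed 48 h in serum-free induction medium to eight half-log concentrations up to 100 uM (0.5% DMSO), duplicate. FABP1 mRNA by qRT-PCR, normalised to ACTB, GAPDH, POLR2A; bidirectional fitting against DMSO.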

[5] = read-out: Cytochrome P450 4A22 (Homo sapiens) (UniProt Q5TCH4); test: LTEA_HepaRG_CYP4A22: Life Technologies and Expression Analysis (LTEA) Assay for Cytochrome P450 4A22 (CYP4A22) using HepaRG (AID 2283495)
Outline: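 Differentiated HepaRG cells in serum-free induction medium exposed 48 h in duplicate to eight half-log concentrations up to 100 uM in 0.5% DMSO. CYP4A22 mRNA quantified by TaqMan qRT-PCR, normalized to ACTB, GAPDH and POLR2A; bidirectional fit versus DMSO.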

[6] = read-out: Cytochrome P450 7A1 (Homo sapiens) (UniProt P22680); test: LTEA_HepaRG_CYP7A1: Life Technologies and Expression Analysis (LTEA) Assay for Cytochrome P450 7A1 (CYP7A1) using HepaRG (AID 2283496)
Outline: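 HepaRG cells plated 48 h, then switched to serum-free induction medium and exposed in duplicate for 48 h to 8-point half-log series from 100 uM in 0.5% DMSO. CYP7A1 mRNA by qRT-PCR (TaqMan), normalized to ACTB/GAPDH/POLR2A; bidirectional fit versus DMSO.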

[7] = read-out: Glutathione S-Transferase (GSTA2), GSTA2 (gene 2939); test: LTEA_HepaRG_GSTA2: Life Technologies and Expression Analysis (LTEA) Assay for Glutathione S-Transferase (GSTA2) using HepaRG (AID 2283497)
Outline: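 Differentiated human HepaRG cells were exposed in duplicate for 48 h in serum-free induction medium, 8 points from 100 uM top in half-log steps, 0.5% DMSO. GSTA2 mRNA was measured by TaqMan qRT-PCR, normalized to ACTB, GAPDH and POLR2A; bidirectional fit versus DMSO.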

[8] = read-out: Glutamate-cysteine ligase catalytic (GCLC), GCLC (gene 2729); test: LTEA_HepaRG_GCLC: Life Technologies and Expression Analysis (LTEA) Assay for Glutamate-cysteine ligase catalytic (GCLC) using HepaRG (AID 2283498)
Outline: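 Differentiated HepaRG cells exposed 48 h in serum-free induction medium, eight-point half-log series topping at 100 uM in 0.5% DMSO, duplicates. GCLC mRNA by qRT-PCR normalized to ACTB, GAPDH and POLR2A, fitted bidirectionally versus DMSO.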

[9] = read-out: growth arrest and DNA damage 45 (GADD45G), GADD45G (gene 10912); test: LTEA_HepaRG_GADD45G: Life Technologies and Expression Analysis (LTEA) Assay for growth arrest and DNA damage 45 (GADD45G) using HepaRG (AID 2283499)
Outline: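 Differentiated human HepaRG cells, 48 h post-plating, exposed 48 h in serum-free induction medium to 8 half-log concentrations (top 100 uM, 0.5% DMSO) in duplicate. GADD45G mRNA measured by Fluidigm TaqMan qRT-PCR, normalized to ACTB, GAPDH, POLR2A; bidirectional fit versus DMSO.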

[10] = read-out: Glutathione S-transferase M3 (GSTM3), GSTM3 (gene 2947); test: LTEA_HepaRG_GSTM3: Life Technologies and Expression Analysis (LTEA) Assay for Glutathione S-transferase M3 (GSTM3) using HepaRG (AID 2283501)
Outline: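 Differentiated human HepaRG cells were exposed in duplicate for 48 h in serum-free induction medium, 8 points from 100 uM top in half-log steps, 0.5% DMSO. GSTM3 mRNA was measured by TaqMan qRT-PCR, normalized to ACTB, GAPDH and POLR2A; bidirectional fit versus DMSO.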

[11] = read-out: Heat shock 70 kDa protein 1 (HSPA1A), gene 3303; test: LTEA_HepaRG_HSPA1A: Life Technologies and Expression Analysis (LTEA) Assay for Heat shock 70 kDa protein 1 (HSPA1A) using HepaRG (AID 2283502)
Outline: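 Readout is HSPA1A transcript level by microfluidic qRT-PCR, normalized to three housekeeping genes and analysed for gain or loss of signal relative to 0.5% DMSO. Human HepaRG cultures received test chemicals for 48 h at up to 100 uM.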

[12] = read-out: Hypoxia-inducible factor 1-alpha (Homo sapiens) (UniProt Q16665); test: LTEA_HepaRG_HIF1A: Life Technologies and Expression Analysis (LTEA) Assay for Hypoxia-inducible factor 1 (HIF1A) Trancription factor using HepaRG (AID 2283503)
Outline: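 Differentiated HepaRG cells in serum-free induction medium exposed 48 h, in duplicate, to 8-point half-log series from 100 uM in 0.5% DMSO. HIF1A mRNA measured by TaqMan qRT-PCR, normalized to ACTB/GAPDH/POLR2A, fitted bidirectionally versus DMSO.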

[13] = read-out: 3-Hydroxy-3-Methylglutaryl-CoA Synthase 2 (HMGCS2), HMGCS2 (gene 3158); test: LTEA_HepaRG_HMGCS2: Life Technologies and Expression Analysis (LTEA) Assay for 3-Hydroxy-3-Methylglutaryl-CoA Synthase 2 (HMGCS2) using HepaRG (AID 2283504)
Outline: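 Human HepaRG cells in serum-free induction medium were exposed in duplicate for 48 h to 8-point half-log series from 100 uM top in 0.5% DMSO. HMGCS2 mRNA measured by TaqMan qRT-PCR, normalised to ACTB, GAPDH, POLR2A; bidirectional fit versus DMSO.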

[14] = read-out: HGF (gene 3082); test: LTEA_HepaRG_HGF: Life Technologies and Expression Analysis (LTEA) Assay for Hepatocyte Growth Facto (HGF) using HepaRG (AID 2283505)
Outline: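 Differentiated HepaRG cells in serum-free induction medium exposed 48 h in duplicate, 8 half-log concentrations from 100 uM in 0.5% DMSO. HGF mRNA by qRT-PCR, normalised to ACTB, GAPDH, POLR2A; bidirectional fitting.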

[15] = read-out: Insulin Like Growth Factor 1 (IGF1), IGF1 (gene 3479); test: LTEA_HepaRG_IGF1: Life Technologies and Expression Analysis (LTEA) Assay for Insulin Like Growth Factor 1 (IGF1) using HepaRG (AID 2283506)
Outline: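 HepaRG, plated 48 h, then switched to serum-free induction media; test chemical 8-pt half-log from 100 uM (0.5% DMSO), duplicate, 48 h. Lysis in RLT, TaqMan qRT-PCR, norm. ACTB/GAPDH/POLR2A. Bidirectional fit vs DMSO.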

[16] = read-out: Intercellular Adhesion Molecule 1 (ICAM1), ICAM1 (gene 3383); test: LTEA_HepaRG_ICAM1: Life Technologies and Expression Analysis (LTEA) Assay for Intercellular Adhesion Molecule 1 (ICAM1) using HepaRG (AID 2283507)
Outline: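 Differentiated human HepaRG cells in serum-free induction medium exposed 48 h in duplicate to 8 half-log concentrations (top 100 uM, 0.5% DMSO). ICAM1 mRNA quantified by TaqMan qRT-PCR, normalized to ACTB, GAPDH and POLR2A; bidirectional fitting versus DMSO.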

[17] = read-out: Insulin-like growth factor-binding protein 1 (IGFBP1), IGFBP1 (gene 3484); test: LTEA_HepaRG_IGFBP1: Life Technologies and Expression Analysis (LTEA) Assay for Insulin-like growth factor-binding protein 1 (IGFBP1) using HepaRG (AID 2283508)
Outline: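 HepaRG cells, plated 48 h then switched to serum-free induction medium, exposed in duplicate for 48 h to 8-point half-log series from 100 uM in 0.5% DMSO. mRNA measured by qRT-PCR, normalized to ACTB/GAPDH/POLR2A; bidirectional fit versus DMSO.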

[18] = read-out: Interleukin 6 Receptor (IL6R), IL6R (gene 3570); test: LTEA_HepaRG_IL6R: Life Technologies and Expression Analysis (LTEA) Assay for Interleukin 6 Receptor (IL6R) using HepaRG (AID 2283510);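 as to AC50: TaqMan qRT-PCR signal normalized to ACTB GAPDH and POLR2A housekeeping genes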
Outline: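 Readout is IL6R transcript level by TaqMan qRT-PCR, normalized to three housekeeping genes and fitted bidirectionally against 0.5% DMSO controls. Human HepaRG cells received chemicals for 48 h in serum-free induction medium, highest concentration 100 uM.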

[19] = read-out: Glutamate-cysteine ligase regulatory (GCLM), GCLM (gene 2730); test: LTEA_HepaRG_GCLM: Life Technologies and Expression Analysis (LTEA) Assay for Glutamate-cysteine ligase regulatory (GCLM) using HepaRG (AID 2283500)
Outline: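 Cells were plated, cultured 48 h, switched to serum-free induction medium, then dosed in duplicate for 48 h at eight half-log concentrations up to 100 uM. RNA was then profiled by qRT-PCR; gain or loss versus DMSO was fitted.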

[20] = read-out: Interleukin 6 (IL6), IL6 (gene 3569); test: LTEA_HepaRG_IL6: Life Technologies and Expression Analysis (LTEA) Assay for Interleukin 6 (IL6) using HepaRG (AID 2283509)
Outline: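 HepaRG cells exposed in duplicate for 48 h to eight half-log concentrations, top 100 uM, in 0.5% DMSO serum-free induction medium. mRNA measured by qRT-PCR, normalized to ACTB, GAPDH and POLR2A. Bidirectional fit versus DMSO.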

Measured: AC50

Cytochrome P450 3A7 (Homo sapiens), sequence (P24462 whole entry, looked up): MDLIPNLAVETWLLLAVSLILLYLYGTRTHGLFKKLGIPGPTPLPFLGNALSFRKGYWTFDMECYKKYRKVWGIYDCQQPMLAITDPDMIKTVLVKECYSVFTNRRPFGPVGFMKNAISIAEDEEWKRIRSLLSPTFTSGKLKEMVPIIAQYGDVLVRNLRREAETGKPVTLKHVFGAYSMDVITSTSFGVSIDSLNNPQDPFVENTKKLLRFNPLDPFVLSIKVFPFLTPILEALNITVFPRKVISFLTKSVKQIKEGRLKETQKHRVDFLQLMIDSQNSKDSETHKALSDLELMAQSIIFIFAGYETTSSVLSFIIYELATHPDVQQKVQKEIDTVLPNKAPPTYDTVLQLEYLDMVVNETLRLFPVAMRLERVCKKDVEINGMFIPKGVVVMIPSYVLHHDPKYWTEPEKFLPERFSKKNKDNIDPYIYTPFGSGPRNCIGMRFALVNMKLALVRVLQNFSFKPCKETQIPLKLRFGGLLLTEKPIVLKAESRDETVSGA
Hypoxia-inducible factor 1-alpha (Homo sapiens), sequence (Q16665 whole entry, looked up): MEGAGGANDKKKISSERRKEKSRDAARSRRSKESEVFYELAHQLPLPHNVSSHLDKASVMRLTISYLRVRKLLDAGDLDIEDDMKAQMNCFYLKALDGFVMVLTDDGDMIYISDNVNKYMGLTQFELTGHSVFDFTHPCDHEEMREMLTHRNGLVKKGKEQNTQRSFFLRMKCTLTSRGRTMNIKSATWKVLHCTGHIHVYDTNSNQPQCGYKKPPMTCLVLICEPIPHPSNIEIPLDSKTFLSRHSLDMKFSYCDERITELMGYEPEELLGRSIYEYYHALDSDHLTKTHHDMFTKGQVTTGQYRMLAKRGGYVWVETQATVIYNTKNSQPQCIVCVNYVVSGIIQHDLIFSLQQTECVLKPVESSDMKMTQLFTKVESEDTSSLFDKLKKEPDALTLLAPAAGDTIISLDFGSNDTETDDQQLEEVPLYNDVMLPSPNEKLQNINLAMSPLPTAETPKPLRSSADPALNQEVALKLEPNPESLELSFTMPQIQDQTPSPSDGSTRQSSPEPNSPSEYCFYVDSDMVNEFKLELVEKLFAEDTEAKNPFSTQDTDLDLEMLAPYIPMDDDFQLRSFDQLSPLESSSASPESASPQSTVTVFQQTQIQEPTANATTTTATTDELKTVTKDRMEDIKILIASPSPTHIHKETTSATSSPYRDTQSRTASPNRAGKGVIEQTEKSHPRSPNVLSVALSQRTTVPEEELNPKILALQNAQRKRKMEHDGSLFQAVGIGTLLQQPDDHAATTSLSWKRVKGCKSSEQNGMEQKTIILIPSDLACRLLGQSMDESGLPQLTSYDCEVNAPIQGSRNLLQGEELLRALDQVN

O=C(NS(=O)(=O)/C=C/c1ccccc1)c1ccc(F)cc1Cl
active: [2] 28.7 µM | [4] 2.67 µM | [6] 23.4 µM | [13] 27.9 µM | [15] 8.33 µM
not listed: [19] | [20]
inactive: all other assays above

C=CC(=C)CCC=C(C)C
inactive: all assays above

CNCc1ccc(NC(=O)c2c[nH]c3c2C(=O)CCC3)cc1
not listed: [20]
inactive: all other assays above

CCc1cc(SCc2sc(-c3ccc(C(F)(F)F)cc3)nc2CN2CCN(c3ccc(OC)cc3)CC2)ccc1OCC(=O)O
active: [1] 94.3 µM | [2] 8.73 µM | [3] 10.9 µM | [4] 76.8 µM | [5] 8.62 µM | [6] 7.1 µM | [7] 77 µM | [8] 94.1 µM | [9] 91.2 µM | [12] 91.1 µM | [13] 77.1 µM | [14] 7.66 µM | [15] 73.8 µM | [16] 92.9 µM | [17] 88.6 µM | [18] 26.2 µM
inactive: [10]

CCOC(=O)COc1ccc2c(c1)CC(NCC(O)c1cccc(Cl)c1)CC2 (centres undefined)
active: [4] 45.8 µM
not listed: [8]
inactive: all other assays above

C=CCCCCCCCCC(=O)O
not listed: [19] | [20]
inactive: all other assays above

CCOC(=O)CC(CC(=O)OCC)(OC(C)=O)C(=O)OCC
not listed: [11] | [19]
inactive: all other assays above

CC(=O)OCCC(C)C
not listed: [20]
inactive: all other assays above

O=C(CCCCCCCCc1cccnc1)N1CCC(C=C(c2ccccc2)c2ccccc2)CC1
inactive: [2] | [3] | [10]
active: [1] 13.1 µM | [4] 26.9 µM | [5] 22.7 µM | [6] 27.1 µM | [7] 28.7 µM | [8] 12.5 µM | [9] 22.8 µM | [11] 81 µM | [12] 77.2 µM | [13] 22.9 µM | [14] 11.9 µM | [15] 16.5 µM | [16] 16.4 µM | [17] 28.5 µM | [18] 89.3 µM

CCCCCCCCCCCCc1ccccc1
not listed: [8]
inactive: all other assays above

CCN(C(=O)c1cc(C)cc(OC[C@H](C)Nc2ccncc2)c1)C(C)C
active: [2] 8.43 µM | [4] 2.25 µM | [5] 33.8 µM | [6] 50.5 µM | [9] 33.8 µM | [13] 33.8 µM | [14] 33.8 µM | [15] 33.8 µM | [20] 33.8 µM
not listed: [11] | [19]
inactive: all other assays above

CC(=O)OC[C@H]1O[C@@](COC(C)=O)(O[C@H]2O[C@H](COC(C)=O)[C@@H](OC(C)=O)[C@H](OC(C)=O)[C@H]2OC(C)=O)[C@@H](OC(C)=O)[C@@H]1OC(C)=O
not listed: [20]
inactive: all other assays above

CCCN(C1CCN(C(=O)C2CCNCC2)CC1)[C@@H]1CCc2ccc(OC)cc2C1
active: [2] 86.4 µM | [3] 80.3 µM | [4] 83.5 µM | [5] 88.2 µM | [6] 77.3 µM | [7] 81 µM | [8] 50 µM | [10] 50 µM | [12] 88.2 µM | [15] 50 µM | [16] 77.4 µM | [17] 69.5 µM | [18] 50 µM
inactive: [1] | [9] | [19] | [14]
